Screening results as filed in PubChem.
An excerpt weighted towards active compounds, which were near 1.9% of everything screened.
Cardio protect: cardioprotection against H2O2-induced cell death, primary screen, uHTS, H9c2 cells, ATPLite luminescence; H9c2 cardiomyocytes, H2O2 injury protection, 2 h; protection from H2O2 cell death, % at 20 µM; actives 0.63% (n = 360,000);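 active means compounds giving at least 50% protection of heart cells from peroxide-induced death in the single-dose screen, raw or plate-pattern-corrected value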;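 further: 0% = DMSO wells with peroxide and 100% = DMSO wells without peroxide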
PP5 primary: PP5 phosphatase inhibitors, primary screen, biochemical, fluorescence; Serine/threonine-protein phosphatase 5 (Homo sapiens), P53041; purified PP5c, OMFP substrate fluorescence; inhibition, % at 6.7 µM; actives 0.18% (n = 320,000); AID 1987, 2009;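 active means inhibition above the campaign's mean inhibition across all tested compounds plus 3 SD, cut at about 9.5% in these data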;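 further: 0% = DMSO only and 100% = 100 µM cantharidin control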
ATG4B inhibitor: ATG4B protease inhibitors, primary screen, biochemical, fluorescence, uHTS; ATG4B cleavage of LC3-PLA2, NBD-HPC fluorescence, 1 h; inhibition, % at 8.33 µM; actives 0.51% (n = 340,000); AID 504462, 2011; in the data active means inhibition above about 40%
PP1 inh: PP1-alpha phosphatase inhibitors, primary screen, counter-screen for PP5 inhibitor project, biochemical, fluorescence, OMFP substrate, single point | Serine/threonine-protein phosphatase PP1-alpha catalytic subunit (Homo sapiens), P62136 | purified PP1alpha | inhibition, % at 6.7 µM | actives 0.9% (n = 320,000) | AID 2235, 2010;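 active means inhibition above the mean inhibition of all tested compounds plus 3 SD, computed separately for each screening campaign, cut at about 15% in these data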
Target sequence (P62136 whole entry, looked up): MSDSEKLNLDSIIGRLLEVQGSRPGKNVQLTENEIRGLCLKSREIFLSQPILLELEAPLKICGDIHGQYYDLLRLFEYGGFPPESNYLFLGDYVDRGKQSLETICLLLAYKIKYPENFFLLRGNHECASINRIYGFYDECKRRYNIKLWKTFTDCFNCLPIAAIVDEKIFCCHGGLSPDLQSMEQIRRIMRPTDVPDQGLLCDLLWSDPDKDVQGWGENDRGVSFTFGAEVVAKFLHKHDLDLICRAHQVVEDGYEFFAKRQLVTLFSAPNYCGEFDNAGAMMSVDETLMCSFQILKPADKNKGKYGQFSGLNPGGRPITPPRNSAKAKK
An asterisk follows results filed as active; / = no result shown.

SMILES	Cardio protect	PP5 primary	ATG4B inhibitor	PP1 inh
O=C(CN1C(=O)NC2(CCCC2)C1=O)Nc1ccc(C(F)(F)F)cc1	2	4	-2	2
Cc1ccc(OCC(O)Cn2c3ccccc3c3ccccc32)cc1 (centres undefined)	-19	3	4	4
COc1ccc(N2CCN(C(=O)c3ccc(N(C)S(=O)(=O)c4ccc(C)cc4)cc3)CC2)cc1	-31	2	-1	0
COc1cc(C(=O)N/N=C/c2ccc(OC(=O)c3ccccc3)c(OC)c2)ccc1O	52*	/	-7	/
Cc1ccccc1OCCN1C(=O)C(=O)c2cccc(C)c21	1	1	10	16*
COC(=O)c1oc2c(c1C)C(=O)CC(C)(C)C2	14	1	0	-5
Cc1cccc(C)c1OC(=O)c1ccccc1	-4	/	1	/
COC(=O)c1c(NC(=O)c2cccc(N3C(=O)CCC3=O)c2)sc2c1CCN(C(C)=O)C2	19	1	-10	1
Oc1ccccc1N=Cc1c(O)ccc2oc3c(c12)CCCC3	7	0	-4	-1
COc1cccc(-c2cnc3c(NC=O)cc(-c4ccc(O)c(OC)c4)cn23)c1	85*	/	/	/
CCOC(=O)C1=C(CSc2nc3c(cc2C#N)CN(C)CC3)OC(N)=C(C#N)C1c1ccccc1 (centres undefined)	25	-5	-6	17*
COc1ccc(OCC(=O)NCc2n[nH]c(=O)c3ccccc23)cc1	78*	1	-4	2
COc1nc(Nc2ccc(O)cc2)nc(OC(C(F)(F)F)C(F)(F)F)n1	-9	8	3	3
O=C(O)CCCCCn1c(SCC(=O)c2ccc(O)c(O)c2)nc2ccsc2c1=O	17	2	-6	-5
CCn1c(SCC(=O)Nc2nc3ccc(C)cc3s2)nc2c(c1=O)SC(C)C2 (centres undefined)	-32	-3	-12	16*
CCCc1cc(=O)[nH]c(SCC(=O)Nc2cc(S(=O)(=O)N3CCCCC3)ccc2Cl)n1	-3	/	-9	/
Cc1ccc(CN(C)C(=O)COC(=O)CSc2ccc(C(N)=O)cc2[N+](=O)[O-])cc1	58*	-2	3	-5
CCc1c(N)nc(N)nc1Nc1ccccc1C	-6	/	8	/
FC(F)(F)c1cccc(Oc2nc(-c3ccccc3)nnc2C(F)(F)F)c1	-2	3	2	-3
Cc1cccc(N2CCN(C(=O)c3ccc4c(c3)NC(=O)C(CSCc3ccc(F)cc3)N4)CC2C)c1 (centres undefined)	/	0	/	19*
Cc1nn(-c2ccccc2)c(C)c1-c1cc(C(=O)N/N=C/c2ccc(O)cc2)[nH]n1	56*	1	-2	-2
O=C(COc1ccccc1Cl)NCc1ccccc1	-1	2	0	4
COc1ccc(CCn2c(C3CCCCC3)nc3c(c(=O)c4ccccc4n3C)c2=O)cc1	0	0	-1	16*
Oc1ccc(Br)cc1C=Nc1ccc2c3c(cccc13)CC2	87*	-2	7	-1
CC(=O)NC(c1ccco1)c1ccc2cccnc2c1O (centres undefined)	9	-1	-3	0
SMILES	Cardio protect	PP5 primary	ATG4B inhibitor	PP1 inh
O=C(CSCc1cccc(F)c1)N1CCN(c2ccccc2)CC1	9	3	9	0
CCN(CC)CC(=O)N1CCCC(N2CCN(c3cccc(C(F)(F)F)c3)CC2)C1 (centres undefined)	9	1	9	-2
CN(CC(=O)Nc1cccc(F)c1)C(=O)Cc1n[nH]c(=O)c2ccccc12	74*	2	-6	-8
Cc1cc(Cl)ccc1OCCCC(=O)NNC(=O)c1ccccc1O	55*	-1	1	-4
COCc1ccc(C(=O)N2CCCC(CNC(=O)c3ccc(F)cc3)C2)o1 (centres undefined)	0	4	-3	-3
CN(C)S(=O)(=O)n1cc(/C=C(\NC(=O)c2ccccc2F)C(=O)NCCN2CCOCC2)c2ccccc21	75*	/	/	/
Cc1ccc(S(=O)(=O)Nc2ccccc2N=Cc2c(F)c(F)c(F)c(F)c2F)cc1	17	/	13	/
COc1ccc(/C=N/NC(=O)c2nc(-c3ccccc3)cc(-c3ccccc3)n2)cc1O	51*	-1	17	9
Cc1ccc(C(C(=O)NCc2ccc(F)cc2)N(Cc2ccco2)C(=O)c2snc(C(N)=O)c2N)o1 (centres undefined)	40	4	1	-1
CC(C)(C)c1ccc(S(=O)(=O)N2CCC(NC(=O)c3ccco3)CC2)cc1	0	-1	11	3
COc1ccc(-c2cc3nc(-c4ccccc4)cc(N4CCN(C(C)=O)CC4)n3n2)cc1	80*	/	/	/
COc1cccc(N=Nc2c(N)[nH]n3c(=O)c4c(nc23)CCCC4)c1	24	2	-13	17*
COCC(=O)Nc1nc(-c2ccc(C)cc2)c(C)s1	3	2	6	-3
COC(=O)c1ccc2c(c1)C(C)(C)C(/C=C/c1ccc(O)cc1)=[N+]2C	-17	7	3	17*
C[C@@H]1CN([C@@H](C)CO)C(=O)CCCn2nncc2CO[C@@H]1CN(C)S(=O)(=O)c1cccs1	8	/	/	/
Cc1c(OCC(=O)NC(Cc2ccc(Cl)cc2)C(=O)O)ccc2c(-c3ccccc3)cc(=O)oc12 (centres undefined)	4	-8	-9	17*
Cc1csc(=O)n1CC(=O)OCC(=O)c1c(N)n(CC(C)C)c(=O)n(C)c1=O	-6	1	-13	-5
CCCCn1c(-c2ccc(C(C)(C)C)cc2)nc2cc3[nH]c(=O)c(C(C)C)nc3cc21	-23	1	0	7
O=c1c2ccccc2oc2nc(-c3ccco3)n(Cc3ccccc3)c(=O)c12	63*	-1	-12	-2
CC(=O)c1ccc(N2CCN(C(=O)C3CCCN(c4ncnc5c4nc4n5CCCCC4)C3)CC2)cc1 (centres undefined)	55*	1	2	-2
O=C(CCc1c[nH]c2ccccc12)OCc1cccc([N+](=O)[O-])c1	-5	1	9	1
COc1cc(/C=N/NC(=O)c2ccccc2)ccc1O	2	-1	-2	-1
CCCNC(=O)c1c(N)n(-c2cccc(OC)c2)c2nc3ccccc3nc12	55*	4	-9	5
Cc1ccc(-c2nn3c(C)nnc3s2)cc1NC(=O)COc1ccc(Cl)cc1	50*	1	9	-3
O=C(OCC(=O)N1N=C(c2ccc(Cl)cc2)CC1c1ccco1)c1ccco1 (centres undefined)	-9	2	-3	-3
CCCCCOc1ccc(Br)cc1/C(C)=N/NC1=NCCN1	-32	3	1	17*
O=C1C=CC(=O)N1CCNc1ncc(C(F)(F)F)cc1Cl	-25	/	0	/
Cc1cc(C)n(CCC(=O)N/N=C/c2ccc(O)cc2O)n1	55*	2	-3	-2
COc1ccc(Cl)cc1C(=O)n1cnc2ccccc21	3	-1	1	-3
